Screening results as filed in PubChem.
PLK1 PBD block – PLK1 (human) polo-box domain binding inhibition; Plk1 PBD binding of FITC phosphopeptide, fluorescence polarization; AID 720504; Potency, µM, for inactives: max response, negative = inhibition, hits mostly inhibitors; 360,000 tested, 2.8% active; P53350; further: series mostly up to about 57 µM; on the % scale 0 is the no-effect control and ±100 the full control effect; nearly all actives have a fitted effect of over 65% in size
G9a inh – blocks human histone lysine methyltransferase G9a | AID 504332 | 350,000 tested, 8.8% active | Potency, µM (highest dose often 102 µM), without a hit: top-dose activity, negative = inhibition, usual class: inhibitors | G9a H3K9 monomethylation, AlphaScreen, 2 h; further: on the % scale 0 is the no-effect control and ±100 the full control effect; nearly all actives have a fitted effect of over 75% in size
Target sequence (Q96KQ7 913-1193 limits assumed): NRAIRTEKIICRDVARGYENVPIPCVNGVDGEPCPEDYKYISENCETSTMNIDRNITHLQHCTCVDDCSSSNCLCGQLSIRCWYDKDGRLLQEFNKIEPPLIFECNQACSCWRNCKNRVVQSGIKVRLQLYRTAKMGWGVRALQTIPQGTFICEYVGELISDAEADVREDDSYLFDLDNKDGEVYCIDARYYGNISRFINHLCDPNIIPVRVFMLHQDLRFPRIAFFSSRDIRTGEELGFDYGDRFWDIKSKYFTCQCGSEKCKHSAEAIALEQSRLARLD
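Step 1: enzyme (final 20 nM) with compound, 15 min RT. Step 2: substrate peptide 500 nM and SAM 20 uM, 2 h RT. Step 3: anti-H3K9me1 antibody and AlphaScreen beads, 10 min, then plate read.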
JMJD2A Tudor inh – inhibitors of human JMJD2A Tudor domain | O75164 | AlphaScreen JMJD2A-Tudor / H3K4me3 peptide binding | Potency, µM (titrated, usually from 114 µM), inactives show at the top dose activity change, negative = inhibition, most hits filed as inhibitors | 390,000 tested, 4.4% active | AID 504339; further: on the % scale 0 is the no-effect control and ±100 the full control effect; nearly all actives have a fitted effect of over 50% in size
HP1b chromo inh – HP1-beta chromodomain-methylated histone interaction inhibition; AlphaScreen HP1-beta / biotin-H3K9me3 peptide binding; Potency, µM (series often up to 114 µM), for inactives: top-dose activity change, negative = inhibition, actives largely listed as inhibitors; 390,000 tested, 0.56% active; AID 540317; further: nearly all actives have a fitted effect of over 70% in size
Target sequence (P83916 whole entry, looked up): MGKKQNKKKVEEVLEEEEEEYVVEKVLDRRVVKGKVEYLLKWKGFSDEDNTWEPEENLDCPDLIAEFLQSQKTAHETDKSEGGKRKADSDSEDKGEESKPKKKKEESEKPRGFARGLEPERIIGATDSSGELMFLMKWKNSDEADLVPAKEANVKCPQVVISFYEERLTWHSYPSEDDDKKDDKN
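Compound inhibition of the preformed complex between 50 nM HP1-beta and 50 nM biotinylated H3K9me3 peptide was read by AlphaScreen. Buffer was PBS pH 7.4 with 0.01% Tween-20. Incubations ran 30 min at room temperature, with 10 ug/mL donor/acceptor beads.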
ALOX12 inh – ALOX12 (human) lipoxygenase inhibition; Potency, µM (top dose mostly 108 µM), without a hit: at the highest dose activity change, negative = inhibition, actives largely listed as inhibitors; 580,000 tested, 1.1% active; AID 1671190; P18054; purified 12hLO, xylenol orange hydroperoxide absorbance; further: on the % scale 0 is the no-effect control and ±100 the full control effect
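Purified human 12hLO at 150 nM in 25 mM Hepes, 0.01% Triton X-100, pH 7.0, preincubated 15 min at room temperature with compound. Reaction started with 40 uM arachidonic acid, 30 min at room temperature. Hydroperoxide measured by Fe-xylenol orange, 573/405 nm absorbance ratio.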
BAZ2B block – blocks human BAZ2B; Q9UIF8; AlphaScreen BAZ2B-H3K14Ac peptide displacement; Potency, µM (highest dose often 114 µM), for the others: at the top dose activity change, negative = inhibition, usual class: inhibitors; 360,000 tested, 4.4% active; further: on the % scale 0 is the no-effect control and ±100 the full control effect; nearly all actives have a fitted effect of over 60% in size
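AlphaScreen luminescence quantifies BAZ2B engagement of H3K14Ac peptide; the protein and biotinylated peptide are both at 50 nM final, buffer PBS pH 7.4 with 0.01% Tween-20, all steps at room temperature.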
* hit, by the source's call; [ ] = another dose, or the depositor's remark. The list is not random: actives were taken first. Their share in the collection is about 9%. The call rests on the fitted dose curve; in most records, active means well fitted curve in the direction sought with a large enough effect; inconclusive means small, poorly fitted or top-dose-only effect, or another doubt; inactive means no such curve, though single readings can be large; an effect the other way counts as inactive or inconclusive. Potency means the concentration at half of the fitted maximal effect.

O=C(C1CC1)N1CCN(c2ccnc3cc(Cl)ccc23)CC1 was read as PLK1 PBD block 1%, G9a inh -3%, JMJD2A Tudor inh -6%, HP1b chromo inh 24%, ALOX12 inh 0% and BAZ2B block -16%.
`COC(=O)NCc1cccc(Br)c1` gave ALOX12 inh 58%.
Screening COc1cc(C(=O)Nc2nnc(SC)s2)c([N+](=O)[O-])cc1OC returned PLK1 PBD block -8%, G9a inh 32µM*, JMJD2A Tudor inh -14%, HP1b chromo inh 28%, ALOX12 inh -9% and BAZ2B block -20%.
`COCCNC(=S)NCCCNc1nc2cc3c(cc2cc1C#N)OCO3` gave PLK1 PBD block -24%, G9a inh -37%[59 µM], JMJD2A Tudor inh 15%, HP1b chromo inh 12%, ALOX12 inh -23% and BAZ2B block 6%.
Screening COCCCN1CN(S(=O)(=O)c2cccs2)c2nc3ccccc3nc21 returned PLK1 PBD block -8%, G9a inh 13µM*, JMJD2A Tudor inh -14%, HP1b chromo inh 24%, ALOX12 inh 3% and BAZ2B block -6%.
`CCC(CN(C)C)Oc1cc(NCc2ccccc2)c2ncn(C(C)C)c2c1` (stereo not drawn) gave PLK1 PBD block inconclusive, JMJD2A Tudor inh 89µM* and HP1b chromo inh 8%.
Screening CCOC(=O)c1c(NC(=O)COC(=O)c2ccncc2)sc(C)c1C returned PLK1 PBD block -16%, G9a inh -31%, JMJD2A Tudor inh -13%, HP1b chromo inh 4%, ALOX12 inh -3% and BAZ2B block -22%.
For Cc1ccc2nc(-c3ccsc3)c(Nc3ccc(C(C)C)cc3)n2c1 the results were G9a inh -1%[59 µM], JMJD2A Tudor inh -9%, HP1b chromo inh 48%, ALOX12 inh -3% and BAZ2B block -16%.
Cn1cc(S(=O)(=O)N2CCCCCC2)cc1C(=O)Nc1ccc(Cl)c(C(F)(F)F)c1 was read as G9a inh 3%[59 µM], JMJD2A Tudor inh 4%, HP1b chromo inh 31%[57 µM], ALOX12 inh -17% and BAZ2B block inconclusive.
For CCOc1cc(/C=C2/C(=N)N3N=C(C)SC3=NC2=O)ccc1OS(=O)(=O)c1ccc(C)cc1 the results were PLK1 PBD block 17µM*, G9a inh 2%, JMJD2A Tudor inh -22%, HP1b chromo inh 1%, ALOX12 inh 3% and BAZ2B block 8%.
Screening CCCSC1=N/C(=C\C=C\c2ccco2)C(=O)S1 returned PLK1 PBD block -19%, G9a inh 14µM*, JMJD2A Tudor inh 16µM*, HP1b chromo inh 35µM*, ALOX12 inh inconclusive and BAZ2B block 11µM*.
Screening O=[N+]([O-])c1ccc(S(=O)(=O)N/N=C/c2ccsc2)cc1 returned PLK1 PBD block -29%, G9a inh 45µM*, JMJD2A Tudor inh -15%, HP1b chromo inh 33%, ALOX12 inh inconclusive and BAZ2B block inconclusive.
For CCc1nnc(NC(=O)C2CCN(C(=O)c3ccco3)CC2)s1 the results were PLK1 PBD block -12%, G9a inh inconclusive, JMJD2A Tudor inh -13%, HP1b chromo inh -3%, ALOX12 inh -6% and BAZ2B block -11%.
For CCN(CC)CCNCc1cc(Cl)c(OCC(=O)Nc2ccccc2)c(OC)c1 the results were PLK1 PBD block 4%, G9a inh 45µM*, JMJD2A Tudor inh -2%, HP1b chromo inh 45%, ALOX12 inh -14% and BAZ2B block -31%.
For Cc1ccc2c(C)cc(=S)[nH]c2c1 the results were PLK1 PBD block inconclusive, G9a inh 50µM*, JMJD2A Tudor inh 0%, HP1b chromo inh 33%, ALOX12 inh inconclusive and BAZ2B block -18%.
Screening COc1ccccc1C(C)NCC(=O)NCc1ccc(C)cc1 (stereo not drawn) returned PLK1 PBD block 5%, G9a inh -4%, JMJD2A Tudor inh -7%, HP1b chromo inh 7%, ALOX12 inh 9% and BAZ2B block 2%.
CN(C)c1ccc(C(=O)/C=C/c2cccnc2)cc1 was read as PLK1 PBD block -16%, G9a inh -43%, JMJD2A Tudor inh -24%, HP1b chromo inh 9%, ALOX12 inh -5% and BAZ2B block inconclusive.
For O=Nc1ccc(O)c2ncccc12 the results were PLK1 PBD block -11%, G9a inh inconclusive, JMJD2A Tudor inh 28µM*, HP1b chromo inh -2%, ALOX12 inh inconclusive and BAZ2B block 22µM*.
For COCCOc1ccc2c(n1)CCN(C(=O)c1ccc(OC)c(OC)c1)C2 the results were ALOX12 inh 24%.
Screening Cc1noc(C)c1CNCC1(COc2cccnc2)C[C@@H](O)[C@@H](O)C1 (stereo partly drawn) returned ALOX12 inh 13µM*.
`CCCC[C@@H]1C=C(C(=O)O)[C@H](c2ccc(Cl)c(Cl)c2)N1S(=O)(=O)c1ccc(C)cc1` gave PLK1 PBD block 30µM*, JMJD2A Tudor inh -22%, HP1b chromo inh 19% and ALOX12 inh inconclusive.
Cc1ccc(S(=O)(=O)N(C)C)cc1NC(=S)N(CCC#N)Cc1cccnc1 was read as PLK1 PBD block -13%, G9a inh 5%[59 µM], JMJD2A Tudor inh -7%, HP1b chromo inh 2%, ALOX12 inh 8% and BAZ2B block -17%.
For Cc1ccc2c(=O)cc(C(=O)Nc3ccc(S(=O)(=O)Nc4onc(C)c4C)cc3)oc2c1 the results were PLK1 PBD block -16%, G9a inh -5%[59 µM], JMJD2A Tudor inh -10%, HP1b chromo inh 34%, ALOX12 inh inconclusive and BAZ2B block -37%.
`CN1C(=O)/C(=C/c2cc(N=Nc3ccccc3)ccc2O)SC1=S` gave PLK1 PBD block inconclusive, G9a inh 8.9µM*, JMJD2A Tudor inh 5µM*, HP1b chromo inh inconclusive, ALOX12 inh inconclusive and BAZ2B block 2.2µM*.
For COC(=O)/C=C1/SC(=Nc2ccc(C)cc2C)NC1=O the results were PLK1 PBD block -15%, JMJD2A Tudor inh -23%, HP1b chromo inh 9%, ALOX12 inh -16% and BAZ2B block -4%.
